A selection: hits, their analogues and other compounds. The true share with any hit is near 12%.
HP1b chromo inh = inhibitors of HP1-beta chromodomain binding to methylated histone tails | AlphaScreen HP1-beta / biotin-H3K9me3 peptide binding | Potency, µM (doses to about 114 µM), usual class: inhibitors | 390,000 tested, 0.56% active | AID 540317; also: nearly all actives have a fitted effect of over 70% in size
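AlphaScreen: HP1-beta (50 nM) preformed 30 min with biotin-H3(1-18)K9me3 peptide (50 nM) in PBS pH 7.4, 0.01% Tween-20. Compound added for 30 min at RT, then streptavidin donor/nickel chelate acceptor beads (10 ug/mL) for 30 min.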
PLK1 PBD inh = inhibitors of human PLK1 polo-box domain binding; Plk1 PBD binding of FITC phosphopeptide, fluorescence polarization; Potency, µM, usual class: inhibitors; P53350; AID 720504; 360,000 tested, 2.8% active; also: series mostly up to about 57 µM; nearly all actives have a fitted effect of over 65% in size
Target sequence (P53350 whole entry, looked up, the tested form may be a part): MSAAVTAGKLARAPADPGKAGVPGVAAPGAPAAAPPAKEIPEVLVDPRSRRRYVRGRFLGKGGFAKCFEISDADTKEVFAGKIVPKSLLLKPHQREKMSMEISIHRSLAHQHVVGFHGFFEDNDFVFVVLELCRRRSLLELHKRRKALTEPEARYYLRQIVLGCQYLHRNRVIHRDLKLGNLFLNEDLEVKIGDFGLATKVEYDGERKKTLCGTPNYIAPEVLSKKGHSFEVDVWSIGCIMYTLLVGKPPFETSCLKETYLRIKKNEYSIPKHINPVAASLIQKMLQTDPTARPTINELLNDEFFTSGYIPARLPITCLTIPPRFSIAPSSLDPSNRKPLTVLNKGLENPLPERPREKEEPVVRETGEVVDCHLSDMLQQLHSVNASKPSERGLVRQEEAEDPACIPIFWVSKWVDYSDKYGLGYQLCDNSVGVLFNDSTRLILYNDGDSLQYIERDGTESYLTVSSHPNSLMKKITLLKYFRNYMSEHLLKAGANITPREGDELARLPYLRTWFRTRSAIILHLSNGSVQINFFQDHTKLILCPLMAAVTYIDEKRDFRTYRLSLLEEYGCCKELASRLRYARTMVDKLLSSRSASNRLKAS
BAZ2B block = inhibitors of human BAZ2B bromodomain; Potency, µM (doses to about 114 µM), actives largely listed as inhibitors; AlphaScreen BAZ2B-H3K14Ac peptide displacement; 360,000 tested, 4.4% active; AID 504333; Q9UIF8; also: nearly all actives have a fitted effect of over 60% in size
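Protein-peptide AlphaScreen: BAZ2B 50 nM, b-H3K14Ac 50 nM, 1x PBS pH 7.4 + 0.01% Tween-20. Preincubation 30 min RT; cpd 30 min RT (top 110 uM); beads 20 min RT, light-protected.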
PI5P4K alpha inh = PI5P4K alpha (human) kinase inhibition; PI5P4Kalpha enzyme, ADP-Glo luminescence, 60 min; stronger effect = lower value; max response, %; 330,000 tested, 1.2% active; P48426; AID 652105; active = max response of -50% or lower; inconclusive = between -30% and -50%; inactive = -30% or higher; also: value at the top dose of about 77 µM
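qHTS, 1536-well: enzyme/substrate mix, compound by pin tool, 5 microM ATP final; RT 60 min; ADP-Glo reagents 1 (45 min) then 2 (30 min); luminescence.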
G9a inh-1 = blocks human histone lysine methyltransferase G9a; Potency, µM (highest dose often 102 µM), most hits filed as inhibitors; G9a H3K9 monomethylation, AlphaScreen, 2 h; 350,000 tested, 8.8% active; Q96KQ7; also: nearly all actives have a fitted effect of over 75% in size
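Step 1: enzyme (final 20 nM) with compound, 15 min RT. Step 2: substrate peptide 500 nM and SAM 20 uM, 2 h RT. Step 3: anti-H3K9me1 antibody and AlphaScreen beads, 10 min, then plate read.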
JMJD2A Tudor inh = inhibitors of human JMJD2A Tudor domain | 390,000 tested, 4.4% active | Potency, µM (highest dose often 114 µM), usual class: inhibitors | O75164 | AID 504339 | AlphaScreen JMJD2A-Tudor / H3K4me3 peptide binding; also: nearly all actives have a fitted effect of over 50% in size
JMJD2E confirm = confirmation of inhibitors of human JMJD2E demethylase. Recombinant JMJD2E, FDH-coupled NADH fluorescence (FDH is formaldehyde dehydrogenase). Potency, µM (top dose mostly 56.8 µM), most hits filed as inhibitors. shares compounds with JMJD2A Tudor inh. 140 tested, 93% active
FDH inh = blocks Pseudomonas putida formaldehyde dehydrogenase, flagging JMJD2E artifacts. shares compounds with JMJD2A Tudor inh. Potency, µM (doses to about 56.7 µM), most hits filed as inhibitors. 140 tested, 10% active. FDH enzyme assay, NADH fluorescence kinetic
G9a inh-2 = confirmation of human histone methyltransferase G9a inhibitors | G9a H3K9 monomethylation, AlphaScreen, 2 h | AID 588344 | Potency, µM, actives largely listed as inhibitors | 370 tested, 89% active | shares compounds with JMJD2A Tudor inh; also: nearly all actives have a fitted effect of over 65% in size
RGS4 confirm = inhibits human RGS4, hit validation; 25 tested, 80% active; RGS4 GAP activity, Transcreener GDP fluorescence polarization; shares compounds with JMJD2A Tudor inh; Potency, µM, usual class: inhibitors; AID 602388
Large screens that a line does not name were inactive (follow-up assays come after a bar, where shown). Unless noted, calls follow the shape of the dose curve; as a rule, active = well fitted curve in the direction sought with a large enough effect; inconclusive = small, poorly fitted or top-dose-only effect, or another doubt; inactive = no such curve, though single readings can be large; an effect the other way counts as inactive or inconclusive.

CCOc1ccc2oc(C(=O)N3CC(C)OC(C)C3)c(C)c2c1 (configuration not stated)	none
CCCCOc1ccccc1NC(=O)Cn1c(-c2cncs2)nc2ccccc21	none (no result: PLK1 PBD inh, PI5P4K alpha inh)
CCOc1ccc(CNc2ccc3c(c2)ncn3C)cc1	BAZ2B block inconclusive, G9a inh-1 inconclusive, JMJD2A Tudor inh inconclusive | G9a inh-2 1.8
CC(C(=O)N1CCCCC1)N(C)CC(=O)Nc1cccc(F)c1 (configuration not stated)	BAZ2B block 16µM, G9a inh-1 inconclusive, JMJD2A Tudor inh 25µM | G9a inh-2 45
CC(C)c1ccc(S(=O)(=O)N2CCN(CCC(=O)Nc3ccc(N(C)C)cc3)CC2)cc1	HP1b chromo inh inconclusive, BAZ2B block 22µM, G9a inh-1 1µM, JMJD2A Tudor inh 35µM | G9a inh-2 2
O=C(Oc1ccc(Br)cc1C(=S)N1CCCCC1)c1cc([N+](=O)[O-])cc([N+](=O)[O-])c1	HP1b chromo inh inconclusive, PLK1 PBD inh inconclusive, BAZ2B block inconclusive, G9a inh-1 inconclusive, JMJD2A Tudor inh inconclusive
N#CC1(NC(=O)COC(=O)c2cc(=O)[nH]c3ccccc23)CCCCC1	none
C[C@H]1CN([C@@H](C)CO)C(=O)c2cc(-c3ccccc3F)cnc2O[C@@H]1CN(C)C(=O)NC1CCCCC1	none (no result: HP1b chromo inh, BAZ2B block, G9a inh-1, JMJD2A Tudor inh)
O=C(CCN1CCC(c2ccccc2)C1)c1ccc2c(c1)OCCO2 (configuration not stated)	PLK1 PBD inh 6µM, BAZ2B block inconclusive, G9a inh-1 7.9µM | G9a inh-2 5.1
COc1cccc(-c2cncnc2NCc2cccnc2)c1	none (no result: HP1b chromo inh, PLK1 PBD inh, BAZ2B block, PI5P4K alpha inh, JMJD2A Tudor inh) | RGS4 confirm 30
COc1ccc(C)cc1NC(=O)C(Sc1nnc(Nc2ccccc2F)s1)c1ccccc1 (configuration not stated)	none
CC1=NN(c2nc3ccccc3[nH]2)C(=O)C1Cc1ccccc1 (configuration not stated)	BAZ2B block 22µM, G9a inh-1 inconclusive, JMJD2A Tudor inh 50µM | JMJD2E confirm 5.8µM | FDH inh inconclusive
Cc1ccc(S(=O)(=O)NCCCCCC(=O)Nc2ccccc2)cc1	none
COc1cccc(CNc2ccc(N3CCC(C)CC3)cc2)c1OC	BAZ2B block 40µM, G9a inh-1 inconclusive, JMJD2A Tudor inh 20µM (no result: PI5P4K alpha inh) | G9a inh-2 2
O=C(COc1ccccc1)NCC(=O)N/N=C/c1cccs1	none
CC(C)C(NC(=O)C1(NC(=O)OCc2ccccc2)CCCC1)C(=O)O (configuration not stated)	none (no result: BAZ2B block, G9a inh-1)
CCN(CC)c1ccc(C(=O)Nc2cccc(F)c2)cc1	none
O=C(Cn1cc(SCc2c(F)cccc2Cl)c2ccccc21)N1CCCCCC1	none (no result: PLK1 PBD inh, PI5P4K alpha inh)
CC(=O)c1sc2nsc(SCCN3CCOCC3)c2c1N	HP1b chromo inh 79µM, PLK1 PBD inh 30µM, G9a inh-1 0.79µM, JMJD2A Tudor inh 6.3µM | G9a inh-2 2.5
Cc1oc(-c2ccccc2)cc1C(=O)Nc1ccc(N(C)C)cc1	HP1b chromo inh inconclusive, BAZ2B block 20µM, G9a inh-1 2.2µM, JMJD2A Tudor inh 50µM | G9a inh-2 1.8
O=C(/C=C\c1ccc2c(c1)OCO2)NC1CC(=O)N(c2cccc(F)c2)C1 (configuration not stated)	none (no result: PLK1 PBD inh, PI5P4K alpha inh)
COc1ccc(N2CCC(CNC(=O)Nc3ccc(Cl)cc3)C2)cc1 (configuration not stated)	HP1b chromo inh inconclusive, G9a inh-1 0.71µM, JMJD2A Tudor inh inconclusive | G9a inh-2 0.5
CN(C)c1cccc(C(=O)Nc2cccc(F)c2)c1	BAZ2B block inconclusive, G9a inh-1 inconclusive | G9a inh-2 7.1
CN(C)S(=O)(=O)N1CCC(Oc2cccc(C(=O)N3CCCCCCC3)c2)CC1	none (no result: G9a inh-1)
Cc1nc2cc(-c3ccccc3)nn2c(C)c1CCC(=O)N1CCN(c2ccc(F)cc2)CC1	none (no result: PLK1 PBD inh, PI5P4K alpha inh)

Screening results from PubChem.
